Results filed as inconclusive are left out. Calls of active or inactive are those of the source. Unless noted, calls come from the whole dose curve; as a rule, active = well fitted curve in the direction sought with a large enough effect in the repeat runs; inconclusive = weak or mixed curves; inactive = no such curve, though single readings can be large; an effect the other way counts as inactive or inconclusive.
Key:
[1] = A CellTox Green Cytotoxicity Assay to monitor cytotoxicity in HepG2 cells - 8 hour (AID 1224890); note: nearly all actives have a fitted effect of over 45% in size
Procedure, shortened: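 Nonlytic assay: viable cells exclude the dye, so fluorescence scales with cell death. HepG2 at 600 cells/well, compounds added after 5 h, signal read across 40 h.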

[2] = qHTS assay to identify small molecule antagonists of the estrogen receptor alpha (ER-alpha) signaling pathway using the BG1 cell line in the presence of 0.1 nM 17-beta-estradiol - cell viability counter screen (AID 1259241); note: nearly all actives have a fitted effect of over 40% in size
Procedure, shortened: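 Cytotoxicity counter-screen: live-cell protease activity measured by fluorescence (30 min reagent step) in the same wells. Cells were VM7Luc4E2 with endogenous ER-alpha and ERE-driven luciferase, treated 22 hr at 37C alongside 0.1 nM 17beta-estradiol final.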

[3] = qHTS assay to identify small molecule antagonists of the androgen receptor (AR) signaling pathway using the MDA cell line in the presence of 0.5 nM R1881 - cell viability counter screen (AID 1259242); note: nearly all actives have a fitted effect of over 45% in size
Procedure, shortened: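 R1881 at 0.5 nM final stimulated MDA-kb2 cells during 16 hr compound treatment at 37C. Cytotoxicity read: CellTiter-Fluor fluorescence after 30 min.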

[4] = target: Estrogen receptor (Homo sapiens) (UniProt P03372); assay: qHTS assay to identify small molecule antagonists of the estrogen receptor alpha (ER-alpha) signaling pathway using the BG1 cell line in the presence of 0.1 nM 17-beta-estradiol (AID 1259244); note: nearly all actives have a fitted effect of over 50% in size
Sequence of Estrogen receptor (Homo sapiens) (P03372 whole entry, looked up): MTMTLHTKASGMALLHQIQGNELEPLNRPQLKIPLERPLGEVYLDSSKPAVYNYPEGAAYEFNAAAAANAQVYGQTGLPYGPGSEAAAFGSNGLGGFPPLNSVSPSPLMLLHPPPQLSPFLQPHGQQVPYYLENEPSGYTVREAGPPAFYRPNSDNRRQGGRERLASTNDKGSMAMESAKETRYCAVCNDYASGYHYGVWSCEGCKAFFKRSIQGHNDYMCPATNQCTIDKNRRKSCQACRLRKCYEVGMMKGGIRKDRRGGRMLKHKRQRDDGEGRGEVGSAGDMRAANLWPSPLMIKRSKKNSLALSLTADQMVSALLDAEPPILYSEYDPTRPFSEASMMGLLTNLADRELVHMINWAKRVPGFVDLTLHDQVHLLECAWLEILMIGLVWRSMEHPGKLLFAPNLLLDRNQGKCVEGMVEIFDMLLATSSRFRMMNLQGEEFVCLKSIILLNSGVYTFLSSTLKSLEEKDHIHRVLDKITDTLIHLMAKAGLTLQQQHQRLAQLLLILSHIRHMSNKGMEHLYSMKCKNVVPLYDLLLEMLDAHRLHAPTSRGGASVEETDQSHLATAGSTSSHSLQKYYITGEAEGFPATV
Procedure, shortened: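 VM7Luc4E2; 4xERE-luciferase; 0.1 nM E2 final; 22 h co-incubation, 37C; ONE-Glo luminescence after 30 min at room temperature.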

[5] = qHTS assay to identify small molecule HDAC inhibitors (AID 1259364); note: potency is the fitted concentration of half-maximal effect;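 note: wild-type HCT-116 cells with endogenous class I/II HDAC activity; nearly all actives have a fitted effect of over 45% in size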; for activity change, negative = inhibition: top concentration of the series differs between compounds
Procedure, shortened: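 Relative class I and II HDAC activity is taken from the luminogenic signal in HCT-116 cells, with compound exposure 2 hr and reagent development 30 min at room temperature.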

[6] = qHTS assay to identify small molecule HDAC inhibitors - cell viability counter screen (AID 1259365); note: series mostly up to about 92 µM; nearly all actives have a fitted effect of over 50% in size
Procedure, shortened: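 CellTiter-Glo luminescence (30 min, room temperature) reported viability after a 2 h compound exposure at 37 C. Cells: wild-type HCT-116, 1,500 per well, seeded the night before.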

[7] = qHTS assay to identify small molecule agonists of the sonic hedgehog signaling (Shh) pathway - cell viability counter screen (AID 1259366); note: nearly all actives have a fitted effect of over 50% in size
Procedure, shortened: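 Cytotoxicity counter screen: CellTiter-Fluor reagent added after 23 h compound exposure, then 1 h at 37C and fluorescence read. Cells were 3T3 Gli1-Luc, seeded 2,000 per well and dosed 4 h post-plating.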

[8] = qHTS assay to identify small molecule antagonists of the sonic hedgehog signaling (Shh) pathway - cell viability counter screen (AID 1259367); note: nearly all actives have a fitted effect of over 55% in size
Procedure, shortened: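 Using CellTiter-Fluor, viability of Gli1-Luc reporter 3T3 cells is read by fluorescence in the wells used for the Shh luciferase assay. Treatment lasts 23 hr with conditioned medium, then reagent 1 hr at 37C.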

[9] = qHTS assay to identify small molecule agonists of the sonic hedgehog signaling (Shh) pathway (AID 1259368; calls by dose curve;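 note: NIH/3T3-derived 3T3Gli1-Luc cells carrying a stable Gli1-driven firefly luciferase reporter; series mostly up to about 92 µM; nearly all actives have a fitted effect of over 15% in size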)
Procedure, shortened: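 Mouse fibroblast (NIH/3T3) reporter cells with stably integrated Gli1-Luc were treated 24 hr with compound; firefly luciferase luminescence served as the read-out.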

[10] = qHTS assay to identify small molecule antagonists of the sonic hedgehog signaling (Shh) pathway (AID 1259369; calls by dose curve; note: nearly all actives have a fitted effect of over 45% in size)
Procedure, shortened: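 Conditioned medium drives Shh signalling in 3T3Gli1-Luc cells; compounds in DMSO co-applied, 24hr at 37 C, then luciferase luminescence.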

[11] = qHTS assay to identify small molecule agonists of the androgen receptor (AR) signaling pathway in the presence of an antagonist - cell viability counter screen (AID 1259379);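 note: MDA-kb2 human breast cancer cells carrying an MMTV luciferase reporter; series mostly up to about 92 µM; nearly all actives have a fitted effect of over 25% in size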
Procedure, shortened: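 A CellTiter-Fluor read-out measured viability of MDA-kb2 reporter cells (MMTV promoter with AR and GR response elements). Treatment: nilutamide 3.0uM final with compounds at 15 concentrations, 16 hr, 37C, 0% CO2.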

[12] = qHTS assay to identify small molecule agonists of the estrogen receptor beta (ER-beta) signaling pathway - cell viability counter screen (AID 1259380); note: nearly all actives have a fitted effect of over 30% in size; note: potency is the fitted concentration of half-maximal effect
Procedure, shortened: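 Cells used were ER-beta-UAS-bla HEK293T in medium with 2% charcoal-stripped FBS. They were treated for 16 hr at 37C. Viability came from CellTiter-Glo luminescence.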

[13] = target: Estrogen receptor (Homo sapiens) (UniProt P03372); assay: qHTS assay to identify small molecule agonists of the estrogen receptor alpha (ER-alpha) signaling pathway in the presence of an antagonist (AID 1259383; calls by dose curve; note: top concentration of the series differs between compounds; nearly all actives have a fitted effect of over 15% in size)
Procedure, shortened: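 Using VM7Luc4E2 cells seeded 24hr before treatment, antagonist ICI-182,780 (10.0nM final) was added, followed by compounds at 15 concentrations. Plates incubated 22hr; ONE-Glo luminescence quantified reporter activity.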

[14] = qHTS assay to identify small molecule agonists or antagonists of the thyroid stimulating hormone receptor (TSHR) signaling pathway - wild type cell line counter screen (AID 1259384; calls by dose curve)
Procedure, shortened: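 Counter screen in untransfected Hek293: compounds (15-point titration, triplicate) plus phosphodiesterase inhibitor Ro20-1724 added after 18 h plating; 30 min RT. Intracellular cAMP via competitive d2/cryptate immunoassay, 1 h incubation.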

[15] = qHTS assay to identify small molecule phospholipidosis (PLD) inducers (AID 1259344; active = well fitted curve in the direction sought with a large enough effect; an effect the other way counts as inactive or inconclusive)
Procedure, shortened: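 Fluorescent phospholipid staining (LipidTOX Red) measured by automated microscopy in fixed HepG2 cells after 24 h treatment; nuclei counterstained with Hoechst 33342; amiodarone as reference inducer.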

[16] = target: Estrogen receptor beta (Homo sapiens) (UniProt Q92731); assay: qHTS assay to identify small molecule agonists of the estrogen receptor beta (ER-beta) signaling pathway (AID 1259377; active = well fitted activation curve with a large enough effect in the signal ratio in the repeat runs, not every such curve was filed as active; the % refers to the signal ratio)
Sequence of Estrogen receptor beta (Homo sapiens) (Q92731 whole entry, looked up): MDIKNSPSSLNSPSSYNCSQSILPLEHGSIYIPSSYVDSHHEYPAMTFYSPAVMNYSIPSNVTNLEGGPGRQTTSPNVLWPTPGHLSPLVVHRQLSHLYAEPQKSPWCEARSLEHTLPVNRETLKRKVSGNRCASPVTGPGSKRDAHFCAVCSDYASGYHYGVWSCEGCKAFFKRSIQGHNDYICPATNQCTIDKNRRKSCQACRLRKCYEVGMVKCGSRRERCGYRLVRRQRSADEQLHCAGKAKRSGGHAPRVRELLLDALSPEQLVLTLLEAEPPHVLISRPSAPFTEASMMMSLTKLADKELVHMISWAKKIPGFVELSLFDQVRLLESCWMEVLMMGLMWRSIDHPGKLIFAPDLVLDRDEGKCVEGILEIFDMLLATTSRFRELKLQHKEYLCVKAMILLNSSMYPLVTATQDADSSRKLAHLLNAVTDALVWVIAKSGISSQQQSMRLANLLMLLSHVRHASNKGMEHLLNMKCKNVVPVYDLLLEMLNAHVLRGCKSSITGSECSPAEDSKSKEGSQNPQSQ
Procedure, shortened: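 Ratiometric beta-lactamase FRET read-out came after 2 h substrate loading at room temperature. It followed 16 h compound treatment at 37C of GripTite HEK293T cells carrying a UAS-bla reporter, plated in 2% charcoal-stripped FBS medium.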

[17] = target: Estrogen receptor beta (Homo sapiens) (UniProt Q92731); assay: qHTS assay to identify small molecule antagonists of the estrogen receptor beta (ER-beta) signaling pathway (AID 1259378; active = well fitted inhibition curve with a large enough effect in the signal ratio in the repeat runs, not every such curve was filed as active; the % refers to the signal ratio)
Procedure, shortened: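 Antagonist mode: compounds added to beta-lactamase reporter HEK293T ER-beta-UAS cells stimulated with E2 (1nM final), 16 hr at 37C. LiveBLAzer B/G FRET substrate, 2 hours room temperature, fluorescence read-out.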

[18] = qHTS assay to identify small molecule antagonists of the estrogen receptor beta (ER-beta) signaling pathway - cell viability counter screen (AID 1259382); note: series mostly up to about 92 µM; nearly all actives have a fitted effect of over 55% in size
Procedure, shortened: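 Agonist-stimulated (1nM E2) ER-beta-UAS-bla HEK293T cells are incubated with library compounds for 16 hr at 37C. Cell viability is then assessed in the reporter-assay wells by adding CellTiter-Glo and reading luminescence after 30 min.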
% is set by controls: 0 for no effect and ±100 for the full control effect.

On1nnc2ccccc21
inactive: outcome [1] | Potency [2] | outcome [3] | Potency [4] | Potency [5] | outcome [6] | Potency [7] | Potency [8] | outcome [9] | Potency [10] | Potency [11] | outcome [13] | outcome [14]
active: Potency [12] 1540 nM

O=C(NCC(O)CO)c1c(I)c(C(=O)NCC(O)CO)c(I)c(N(CCO)C(=O)CO)c1I (centres undefined)
inactive: outcome [1] | Potency [2] | outcome [3] | outcome [15] | Potency [5] | outcome [6] | Potency [7] | Potency [8] | outcome [9] | Potency [10] | Potency [16] | outcome [17] | Potency [11] | Potency [12] | outcome [18] | outcome [14]

CCCCNc1ccc(C(=O)OCCN(C)C)cc1
inactive: outcome [1] | Potency [2] | outcome [3] | outcome [15] | Potency [5] | outcome [6] | Potency [7] | Potency [8] | outcome [9] | Potency [10] | Potency [11] | Potency [12] | outcome [18] | outcome [14]

CC(C)OC(=O)CCCCC(=O)OC(C)C
inactive: outcome [1] | Potency [2] | outcome [3] | Potency [4] | Potency [5] | outcome [6] | Potency [7] | outcome [9] | Potency [10] | Potency [16] | outcome [17] | Potency [11] | Potency [12] | outcome [18] | outcome [14]

Cc1cccc2nccnc12
inactive: outcome [1] | Potency [2] | outcome [3] | Potency [4] | Potency [5] | outcome [6] | Potency [7] | Potency [8] | outcome [9] | Potency [16] | Potency [11] | Potency [12] | outcome [18] | outcome [14]

CC(C)CCCC(C)(C)O
inactive: outcome [1] | Potency [2] | outcome [3] | Potency [4] | Potency [5] | outcome [6] | Potency [7] | Potency [8] | outcome [9] | Potency [16] | outcome [17] | Potency [11] | Potency [12] | outcome [18] | outcome [13] | outcome [14]

O=C1c2ccccc2C(=O)c2cc(S(=O)(=O)O)ccc21
active: Potency [5] 2440 nM
inactive: outcome [1] | Potency [2] | outcome [3] | Potency [4] | outcome [6] | Potency [7] | Potency [8] | outcome [9] | Potency [10] | Potency [11] | Potency [12] | outcome [18] | outcome [14]

C=C(C)C(=O)OCC(C)(C)COC(=O)C(=C)C
inactive: outcome [1] | Potency [2] | outcome [3] | Potency [4] | Potency [5] | outcome [6] | Potency [7] | Potency [8] | outcome [9] | Potency [16] | outcome [17] | Potency [11] | Potency [12] | outcome [18] | outcome [13]

O=C(/N=N/C(=O)OCc1ccccc1)OCc1ccccc1
inactive: outcome [1] | Potency [2] | outcome [3] | Potency [4] | Potency [5] | outcome [6] | Potency [7] | Potency [8] | outcome [9] | Potency [10] | Potency [16] | outcome [17] | Potency [11] | outcome [18] | outcome [13] | outcome [14]

CC(C)C(=O)OCCc1ccccc1
inactive: outcome [1] | Potency [2] | outcome [3] | Potency [4] | Potency [5] | outcome [6] | Potency [7] | Potency [8] | outcome [9] | Potency [11] | Potency [12] | outcome [18] | outcome [14]

N[C@@H](CCC(=O)N[C@@H](CS)C(=O)NCC(=O)O)C(=O)O
inactive: cytotoxicity increase [1] -6.34% [at 15.8 µM] | activity change, negative = cytotoxicity [2] -2.09% [at 19 µM] | viability change, negative = cytotoxic [3] 1.98% [at 19 µM] | outcome [15] | activity change, negative = inhibition [5] -2.25% [at 19 µM] | activity change, negative = cytotoxicity [6] 2.26% [at 19 µM] | viability change, negative = cytotoxic [7] -6.52% [at 19 µM] | viability change, negative = cytotoxic [8] 0.577% [at 19 µM] | activity change [9] -0.793% [at 18.9 µM] | activity change, negative = inhibition [10] 20% [at 19 µM] | activity change, negative = cytotoxicity [11] -2.43% [at 19 µM] | activity change, negative = cytotoxicity [12] 8.98% [at 19 µM] | activity change, negative = cytotoxicity [18] 1.29% [at 19 µM] | cAMP activity change [14] 2.89% [at 18.9 µM]

CN=C(NC#N)Nc1ccc(C2=NNC(=O)CC2C)cc1 (centres undefined)
inactive: outcome [1] | Potency [2] | outcome [3] | outcome [15] | Potency [5] | outcome [6] | Potency [7] | Potency [8] | outcome [9] | Potency [10] | Potency [11] | Potency [12] | outcome [18] | outcome [14]

CN(C)c1ccc(C=O)cc1
inactive: outcome [1] | Potency [2] | outcome [3] | Potency [4] | outcome [6] | Potency [7] | Potency [8] | outcome [9] | Potency [10] | Potency [16] | outcome [17] | Potency [11] | Potency [12] | outcome [18] | outcome [13] | outcome [14]

CCCCCCCCOS(=O)(=O)O
inactive: outcome [1] | Potency [2] | outcome [3] | Potency [4] | Potency [5] | outcome [6] | Potency [7] | Potency [8] | outcome [9] | Potency [10] | Potency [16] | outcome [17] | Potency [11] | Potency [12] | outcome [18] | outcome [13] | outcome [14]

CC(=O)/C=C/C1C(C)=CCC(C)C1(C)C (centres undefined)
inactive: outcome [1] | Potency [2] | outcome [3] | Potency [4] | Potency [5] | outcome [6] | Potency [7] | Potency [8] | outcome [9] | Potency [16] | outcome [17] | Potency [11] | Potency [12] | outcome [18] | outcome [13] | outcome [14]
